High-throughput results as filed in PubChem BioAssay.
MenB inh: Mtb MenB enzyme inhibition; P9WNP5; 0.43% of 100,000 active; inhibition, % (concentration not given with the values); MenB enzyme assay, absorbance read-out; in the data active = inhibition above about 21%, passing the limit was not always enough
AID504770: E. coli YBA685 growth inhibition, screen for V. cholerae RctB inhibitors; AID 504770; E. coli YBA685 rctB-dependent plasmid, OD600 growth, 3 h; stronger effect = lower value; z-score (no concentration beside the values); 0.27% of 130,000 active; in the data active = z-score below about -2, passing the limit was not always enough
Mtb MbtI inh: MbtI salicylate synthase inhibition | P9WFX0 | purified MbtI enzyme, fluorescence intensity read-out | inhibition, % (concentration not given with the values) | 0.89% of 100,000 active | AID 493033; in the data active = inhibition mostly above about 56%, no sharp cut-off; inactive = mostly below about 77%
Target sequence (P9WFX0 whole entry, looked up): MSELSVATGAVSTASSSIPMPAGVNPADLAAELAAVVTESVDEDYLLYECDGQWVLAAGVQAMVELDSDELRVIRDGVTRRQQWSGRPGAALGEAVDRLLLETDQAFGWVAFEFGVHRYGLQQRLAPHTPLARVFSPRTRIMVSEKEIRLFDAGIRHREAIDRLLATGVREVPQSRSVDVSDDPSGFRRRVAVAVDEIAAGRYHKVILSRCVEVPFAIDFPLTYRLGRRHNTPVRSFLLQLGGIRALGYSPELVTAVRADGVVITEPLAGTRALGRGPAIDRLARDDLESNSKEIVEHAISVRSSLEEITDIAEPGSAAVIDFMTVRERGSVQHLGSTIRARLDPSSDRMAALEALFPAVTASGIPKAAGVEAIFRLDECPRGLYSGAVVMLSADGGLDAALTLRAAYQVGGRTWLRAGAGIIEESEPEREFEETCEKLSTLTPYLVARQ
Polio RdRp inh: poliovirus RNA polymerase inhibition | % elongation, % (compound at 16.7 µg/mL) | P03300 | 0.66% of 150,000 active | AID 588519 | poliovirus polymerase elongation, fluorescence polarization; stronger effect = lower value; in the data active = % elongation below about 90%
Of the large screens only hits and unclear results are named; the others gave an inactive call. Hits are enriched below; roughly 1.4% of the tested compounds scored in any of these assays.

CNc1nc(-c2ccc3c(c2)CCN3C(=O)C(C)C)cs1	MenB inh 35
O=C(COCc1nc2ccccc2s1)Nc1ccc(-c2nnc3n2CCCCC3)cc1	Polio RdRp inh 89
COc1cccc(NC(=O)C2CC(=O)n3cnnc3S2)c1 (configuration not stated)	Mtb MbtI inh 96 (no result: MenB inh, Polio RdRp inh)
Cc1csc(Nc2ccccc2)n1	Mtb MbtI inh 72 (no result: MenB inh)
CSc1ccc(CCNC(=O)CCc2c(C)nc3c4cccnc4nn3c2C)cc1	Polio RdRp inh 14 (no result: MenB inh, AID504770, Mtb MbtI inh)
Cc1ccc(-n2c(N)c(C(N)=O)sc2=S)cc1C	Mtb MbtI inh 94
Cc1cccc(NC2=NCC(=O)N2Cc2ccccc2)c1	Polio RdRp inh 87.0
Cc1sc2nc(CC#N)[nH]c(=O)c2c1C	none (no result: MenB inh)
COc1ccc(C(=O)OCC(N)=O)cc1S(=O)(=O)N1CCCc2ccccc21	none
CN1C(c2ccccc2)=CC(c2ccccc2)n2ncnc21 (configuration not stated)	none (no result: MenB inh)
CCOc1ccc(NCC(=O)n2nc(C)cc2C)cc1	none (no result: Mtb MbtI inh)
O=C(CCn1c(=O)sc2ccccc21)n1c(=O)sc2ccccc21	Polio RdRp inh 75 (no result: Mtb MbtI inh)
COc1ccc2c(c1)-c1nc(/N=C/c3ccc(C)o3)sc1CC2	Mtb MbtI inh 82.4
Ic1c(-c2ccccc2)noc1-c1ccccc1	none
O=C1CN=C(Nc2ccccc2Cl)N1Cc1ccccc1	none
CCSc1nc2ccccc2[nH]1	none (no result: MenB inh, Mtb MbtI inh, Polio RdRp inh)
COc1ccc(NS(=O)(=O)c2ccc3oc(SC/C(O)=C(\C#N)c4nc5ccccc5s4)nc3c2)cc1	none
NCC1CCN(Cc2ccccc2)C1 (configuration not stated)	MenB inh 28.2
O=S(=O)(c1cccs1)c1cccs1	none (no result: MenB inh, Mtb MbtI inh, Polio RdRp inh)
Cc1ccc(C(=O)NC2(O)C(=O)c3ccccc3C2=O)cc1C	none (no result: MenB inh, Mtb MbtI inh, Polio RdRp inh)
CC(/C=C/c1ccccc1)=N\NC(N)=S	Mtb MbtI inh 91
Cc1cc(C)n(CCc2nc(-c3ccc(C)c(C)c3)cs2)n1	Mtb MbtI inh 72.6, Polio RdRp inh 82.0
CC1=C/C(=N/NC(=O)COc2cc(C)ccc2C(C)C)CC1	none
Cc1ccc2c(c1Br)C(=C(C#N)C#N)C(=O)N2	Polio RdRp inh 84
COc1ccccc1CNC(=O)c1cnc(SC)nc1C	none (no result: MenB inh, AID504770, Mtb MbtI inh)
Cc1cc(NC(=O)CCc2ccccc2)no1	none (no result: MenB inh, Mtb MbtI inh, Polio RdRp inh)
CC(C)(C)c1cc(O)c(O)c(Br)c1	Mtb MbtI inh 101
COC(=O)c1cncc(Br)c1	none (no result: MenB inh, Mtb MbtI inh, Polio RdRp inh)
N#Cc1c(=O)n(O)c2ccccc2[n+]1[O-]	AID504770 -4.3
O=C(Cc1nc2ccccc2n1C(=O)c1ccccc1)N1CCOCC1	none (no result: MenB inh)
O=C(CSc1ccc2ccccc2c1)NCCN1C(=O)CSC1=O	none
O=c1c2ccccc2nnn1CSC(=S)N1CCCC1	none
CCN(CC)/N=N/c1[nH]nc2nc(C)cc(C)c12	AID504770 -7.5 (no result: Mtb MbtI inh)
Cc1ccn(CCC(=O)O)n1	none
C#CCn1c(=NC(=O)C(C)C)sc2cc(Br)ccc21	none
COC(=O)c1cc(NC(=O)CNC2CCCCCC2)cc(C(=O)OC)c1	none
CC1(C)Cc2c(c(N3CCNCC3)[nH]c(=S)c2C#N)CO1	Mtb MbtI inh 95
COC(=O)N(c1ccccc1)P1(=S)OCCO1	MenB inh 36.5, Mtb MbtI inh 101.8
COc1ccc(C)cc1NC(=O)CSc1ccc(-c2ccccn2)nn1	Polio RdRp inh 81.0 (no result: MenB inh, AID504770, Mtb MbtI inh)
CN=Cc1cc(-c2ccccc2)n(C)c1S	Mtb MbtI inh 98.5
O=C(O)CON=C1C2CC3CC(C2)CC1C3	Polio RdRp inh 78
C=CCn1c(Cc2ccc(O)c(Cl)c2)n[nH]c1=S	Mtb MbtI inh 93.0
O=C1c2ccccc2C(=O)N1Cc1ccco1	none
CC1=CC(=O)C(CCCCCC2=CC(=O)C(C)=CC2=O)=CC1=O	Mtb MbtI inh 95
CCOC(=O)c1cnc(SC)nc1Nc1ccccc1	none
O=S(=O)(NC1CC1)c1cccs1	none
Cc1sc2nc[nH]c(=O)c2c1C	Mtb MbtI inh 87
COc1cc(-c2nc3ccccc3c(=O)[nH]2)cc(Br)c1O	none (no result: MenB inh, Mtb MbtI inh, Polio RdRp inh)
C=CCn1c(C2COc3ccccc3O2)n[nH]c1=S (configuration not stated)	Mtb MbtI inh 98
Cn1nc(-c2ccc(F)cc2)nc2c(=O)n(C)c(=O)nc1-2	Polio RdRp inh 36
COc1cccc(NS(=O)(=O)c2ccc3[nH]cc(C(=O)N4CCCCC4)c(=O)c3c2)c1	none (no result: MenB inh, Mtb MbtI inh, Polio RdRp inh)
O=C(CCn1c(=O)oc2ccccc21)NCCN1CCCCC1	none (no result: MenB inh, Mtb MbtI inh, Polio RdRp inh)
COc1ccccc1Nc1ncccc1C(=O)Nc1ccnn1C(C)C	none
CCOC(=O)c1sc2cccc(F)c2c1CSc1nnc(SCc2ccc(C(=O)OC)o2)s1	none
CCCn1cnc2c1c(=O)[nH]c(=O)n2C	AID504770 -3.7 (no result: MenB inh, Mtb MbtI inh, Polio RdRp inh)
Cc1ccc(S(=O)(=O)N2CCN(C(=O)[C@@H]3CCCN3C(=O)OC(C)(C)C)CC2)cc1	none
COC(=O)c1ccc(COc2cc3oc(=O)cc(C)c3cc2Cl)cc1	none (no result: MenB inh, Mtb MbtI inh, Polio RdRp inh)
c1cncc(-c2nnc(-c3cccnc3)nn2)c1	Polio RdRp inh 66.0 (no result: Mtb MbtI inh)
O=C1N=c2ccccc2=C1c1c(O)n(-c2cccc(F)c2)[nH]c1=O	Mtb MbtI inh 88.0
Cc1ccc(S(=O)(=O)C2(C(=O)N3CC4CC(C3)c3cccc(=O)n3C4)CC2)cc1 (configuration not stated)	none
[O-][n+]1onc(-c2ccccc2)c1-c1ccccc1	none
CCc1cc(C(=O)O)c(SSc2sc(CC)cc2C(=O)O)s1	Mtb MbtI inh 102, Polio RdRp inh 76
O=C(Nc1nccs1)C1CCN(S(=O)(=O)c2ccccc2)CC1	AID504770 -2.3
CN1CSC2=C(C#N)C(c3ccccc3)CC(=O)N2C1 (configuration not stated)	Mtb MbtI inh 85.6
Cc1cc(-n2c(C)cc(C(=O)CSc3nc4ccccc4o3)c2C)no1	none
S=c1[nH]c2ccccc2n1Cc1ccccc1	Mtb MbtI inh 83.6
Cc1cccc(-c2nnc(C3CCN(S(=O)(=O)Cc4ccccc4)CC3)o2)c1	Mtb MbtI inh 71.8
COC(=O)c1cccc(N2C(=O)c3ccc(C(=O)OC)cc3C2=O)c1	none
O=C1C=C2C(=CCOC2O)O1 (configuration not stated)	AID504770 -5.2
c1ccc(-c2nnc(SCCN3CCOCC3)o2)cc1	MenB inh 26
CCOc1ccccc1NC(=O)C1CCCN(S(=O)(=O)c2c(C)[nH]c(=O)[nH]c2=O)C1 (configuration not stated)	none (no result: MenB inh, AID504770, Mtb MbtI inh)
CSc1ccc(/C=C/C(=O)Nc2ccc(-n3cnnn3)cc2)cc1	none
O=C(NCc1cccnc1)C1CCN(c2nnc(-n3cccc3)s2)CC1	none
Cc1ccc(-n2c(C)cc(/C=N/NC3CCS(=O)(=O)C3)c2C)cc1 (configuration not stated)	none
Cc1ccc2ncc(-c3ccc4c(N)c(C)ccc4n3)cc2c1	Polio RdRp inh 17.0 (no result: Mtb MbtI inh)
